# The campaign covered roughly 310,000 compounds. About 14,000 (4.5%) showed an effect of 50% or more. Effects have a minus sign here. This excerpt belongs to a sample that is enriched for strong results.
# Biological target: human ether-à-go-go-related gene (hERG) potassium channel (human, UniProt Q12809)
# Assay: primary screen, population patch clamp on CHO cells stably expressing hERG; higher = less effect of the substance
# 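Also: peak tail current of the secondary pulse compared with the same well before compound.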
# human ether-à-go-go-related gene (hERG) potassium channel, sequence (Q12809 whole entry, looked up): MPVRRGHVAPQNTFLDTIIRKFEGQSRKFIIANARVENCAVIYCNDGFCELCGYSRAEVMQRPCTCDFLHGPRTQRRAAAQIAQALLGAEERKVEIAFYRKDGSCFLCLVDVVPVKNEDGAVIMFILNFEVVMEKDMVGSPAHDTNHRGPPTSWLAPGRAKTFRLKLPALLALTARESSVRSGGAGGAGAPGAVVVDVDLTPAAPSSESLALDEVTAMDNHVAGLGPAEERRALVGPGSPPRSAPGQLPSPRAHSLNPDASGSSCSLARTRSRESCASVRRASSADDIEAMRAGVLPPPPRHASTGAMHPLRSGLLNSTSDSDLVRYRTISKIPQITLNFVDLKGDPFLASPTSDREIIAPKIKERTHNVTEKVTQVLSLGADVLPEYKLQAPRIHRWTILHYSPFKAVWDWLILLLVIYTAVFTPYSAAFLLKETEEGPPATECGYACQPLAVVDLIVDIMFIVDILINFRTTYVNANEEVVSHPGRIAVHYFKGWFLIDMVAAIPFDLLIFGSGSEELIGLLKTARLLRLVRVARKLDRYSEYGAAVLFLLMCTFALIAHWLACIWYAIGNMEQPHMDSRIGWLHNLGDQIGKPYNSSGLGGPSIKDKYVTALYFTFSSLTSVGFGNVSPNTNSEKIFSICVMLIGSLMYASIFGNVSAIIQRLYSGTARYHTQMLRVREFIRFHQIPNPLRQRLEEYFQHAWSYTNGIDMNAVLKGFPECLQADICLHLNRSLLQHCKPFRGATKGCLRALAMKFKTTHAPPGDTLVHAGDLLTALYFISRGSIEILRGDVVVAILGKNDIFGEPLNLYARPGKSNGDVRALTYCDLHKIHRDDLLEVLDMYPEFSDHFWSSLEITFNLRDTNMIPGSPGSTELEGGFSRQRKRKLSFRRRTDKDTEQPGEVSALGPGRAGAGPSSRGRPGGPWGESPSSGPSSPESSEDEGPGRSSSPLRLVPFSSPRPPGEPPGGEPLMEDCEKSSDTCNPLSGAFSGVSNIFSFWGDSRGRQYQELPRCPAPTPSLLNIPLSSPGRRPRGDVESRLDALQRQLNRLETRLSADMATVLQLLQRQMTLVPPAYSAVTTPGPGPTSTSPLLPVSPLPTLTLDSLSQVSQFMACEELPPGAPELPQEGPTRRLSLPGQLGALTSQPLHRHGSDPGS
row,SMILES,"hERG current change (%, negative = inhibition) at 10uM [%]"
1,CC(=O)c1ccc(S(=O)(=O)N2CCCC(N(C)CCc3ccccn3)C2)cc1 (centres unmarked),-65.3
2,O=C(Nc1cc(S(=O)(=O)N2CCOCC2)ccc1N1CCCCC1)c1ccc(Cl)cc1,-1.07
3,Cc1ccccc1C(=O)OC1CCN(C)CC1.Cl,6.06
4,COc1cccc(C(=O)Nc2cnn(C(C)C)c2)c1,9.94
5,O=c1c2ccccc2ncn1-c1ccc([N+](=O)[O-])cc1[N+](=O)[O-],10.7
6,COc1ccc([N+](=O)[O-])cc1NC(=O)Cn1ccc(C(F)(F)F)n1,13.3
7,CCOc1ccc(CCNC(=O)c2ccc(CS(=O)Cc3ccccc3Cl)o2)cc1 (centres unmarked),-19
8,COc1ccccc1NC(=O)/C(=C/c1ccncc1)NC(=O)c1ccccc1,-10.6
9,O=c1ccc(-c2ccc(S(=O)(=O)NCC3CCN(Cc4ccccc4F)CC3)s2)n[nH]1,-32.6
10,CCCCSc1nc(CCC)cc(=O)[nH]1,-7.39
11,Cc1csc(NC(=O)CSc2nnc(-c3ccoc3C)n2CCc2ccccc2)n1,-59.7
12,COc1ccc(S(=O)(=O)NCC2CCCN(Cc3ccc(OC)cc3F)C2)cc1 (centres unmarked),-42
13,COc1ccc(CC2(CO)CCN(Cc3ccc4c(c3)CCO4)CC2)cc1,-65.7
14,COc1ccc(C2C(C(=O)OCC3CCCO3)=C(C)NC3=C2C(=O)CC(c2ccco2)C3)cc1O (centres unmarked),5.72
15,O=C(N=C1SC2CS(=O)(=O)CC2N1Cc1ccc(F)cc1)C1CCCO1 (centres unmarked),-5.58
16,COc1ccc(-c2cc3ccccc3n2CC(O)CN2CCN(CCO)CC2)cc1 (centres unmarked),-29.9
17,O=C(c1cc([N+](=O)[O-])ccc1Cl)N1CCN(Cc2ccccc2)CC1,4.75
18,C=CCN(CC=C)C(=S)NCCc1ccc(OC)c(OC)c1,-3.41
19,Cc1cc(/C(O)=C2\C(=O)C(=O)N(CCN(C)C)C2c2ccncc2)ccc1OCc1ccccc1 (centres unmarked),3.21
20,CCOC(=O)c1cc(C)sc1NC(=O)CN1CCN(C(=O)C2CCCO2)CC1 (centres unmarked),-31
21,COc1cccc(-n2c(C)c3c(OC)cccc(=O)c3c2C)c1,-11.8
22,Cc1cc(Cl)c(S(=O)(=O)NC2CCCC2)cc1OCC(=O)NC1CCCCC1,-7.18

row,SMILES,"hERG current change (%, negative = inhibition) at 10uM [%]"
1,CC1CCC(C)(NS(=O)(=O)OCC(Cl)(Cl)Cl)CC1 (centres unmarked),-21.7
2,COC(=O)c1oc2ccc(Br)cc2c1NC(=O)CCCN1C(=O)c2ccccc2C1=O,17.1
3,COc1ccccc1N(Cc1ccccc1)S(=O)(=O)c1cccc(C(=O)NC2CC(C)(C)NC(C)(C)C2)c1,-73.4
4,CCOc1ccc(NC(=S)N(CCOC)C2CCN(C(C)C)CC2)cc1,-29
5,CC(=O)N1c2ccc([N+](=O)[O-])cc2NC(=O)CC1C (centres unmarked),22.2
6,COC(=O)c1ccc(CN2CCCC(C(=O)c3ccccc3OC)C2)cc1 (centres unmarked),-43.1
7,CCOC(=O)C1CCN(C(=O)c2cccc(C(=O)N3CCC(C(=O)OCC)CC3)c2)CC1,4.75
8,CCN(Cc1ccc(O)cc1)CC1CCCN(CCc2cccc(F)c2)C1 (centres unmarked),-71.1
9,Cc1cc(Cn2nc(-c3ccccc3)cc2C(=O)NCc2cccc(C(F)(F)F)c2)on1,10.8
10,C#CCOCCOCCOCCNc1nc(N2CCN(C(=O)[C@H]([C@@H](C)CC)n3cc([C@@H](N)CC(C)C)nn3)CC2)nc(N2CCN(C(=O)[C@H](CCCCN)n3cc([C@@H](N)CC(C)C)nn3)CC2)n1.Cl,-10.1
11,C/C(=N/NC(=O)CSc1nc2ccccc2s1)c1ccncc1,-24
12,COc1cc(C(=O)NCC(=O)N2CC=C(c3ccccc3)CC2)cc(OC)c1OC,-51.2
13,Br.CC(C)(C)C(=O)CN1C2=NCCCN2c2ccccc21,-75.8
14,Cc1cccc(NC(=O)c2cc([N+](=O)[O-])ccc2NCC2CCCO2)n1 (centres unmarked),-80.9
15,Cc1ccc(N/C(N)=N/c2nc(CSc3nnc(C)s3)cc(=O)[nH]2)c(C)c1,-8.86
16,O=C(NCc1ccc2c(c1)OCO2)C1CC(c2ccc(Cl)c(Cl)c2)=NO1 (centres unmarked),15
17,O=C(CN1C(=O)/C(=C/c2ccco2)SC1=S)Nc1ccc(O)c(C(=O)O)c1,25.2
18,CC1=C(C(=O)OC(C)C)C2(O)C(=O)c3ccccc3C2(O)N1 (centres unmarked),12
19,COc1ccc(Cn2c(O)c(C=NCCN3CCOCC3)c(=O)[nH]c2=O)cc1,-14.4
20,CC(NC(=O)NNC(N)=S)(C(F)(F)F)C(F)(F)F,4.68
21,CC(=O)c1cccc(NC(=O)CSc2ccc(-c3ccco3)nn2)c1,1.79
22,Cc1ccnc2nc(C(=O)Nc3ccc4c(c3)OCO4)nn12,-2.98

row,SMILES,"hERG current change (%, negative = inhibition) at 10uM [%]"
1,COc1ccc2c(c1)C1NC(=S)N[C@@](C)(O2)C1C(=O)Nc1ccccc1 (some centres unmarked),-3.49
2,OCCC1CN(Cc2ccon2)CCN1CCc1ccccc1 (centres unmarked),-19.2
3,O=C(CN1CCN(c2ccc(Cl)cc2)CC1)Nc1ccc(F)cc1,-60.9
4,C=CCN(CC(=O)NCc1ccc(OC)cc1)C(=O)c1csnn1,-16.7
5,CCCN1CNC(=S)N(CC2CCCO2)C1 (centres unmarked),5.19
6,Brc1ccc(CN2CCN(Cc3c[nH]c4ccccc34)CC2)cc1.O=C(O)C(=O)O,-63.8
7,COc1ccc(CNC(=O)C2CCCN(S(=O)(=O)c3ccc4c(c3)CCCN4C(C)=O)C2)cc1 (centres unmarked),4.76
8,Cc1[nH][nH]c(=O)c1C(c1cc([N+](=O)[O-])ccc1O)c1c(C)[nH][nH]c1=O,-62.5
9,CCOC(=O)Cn1ncc2c(=O)oc3ccccc3c21,-0.743
10,CCn1c2ccccc2c2cc(/C=N/n3c(C)nnc3C)ccc21,-25
11,Cl.O=C(NCCCN1CCOCC1)c1c(O)c2ccccc2[nH]c1=O,-47.9
12,CSc1cccc(NC(=S)N(CCC(C)C)C2CCN(C(C)=O)CC2)c1,-23.3
13,CCn1cc(CN2CCCC(CO)(Cc3ccc(F)cc3)C2)c2ccccc21 (centres unmarked),-32
14,CCN1C(=O)N[C@H](c2ccccc2)C(C(C)=O)=C1C,8.38
15,COc1ccc2[nH]c(=O)c(CN(CCCN3CCOCC3)C(=O)NCc3ccccc3)cc2c1,8.39
16,CN(C)CCOc1ccc2c(c1)Sc1ccccc1CC2=O.Cl,-64.8
17,O=C(CSc1nc2ncc(Br)cc2[nH]1)c1cccc([N+](=O)[O-])c1,-45.7
18,CCCCn1c(SC(C)C(=O)c2ccc(OC)cc2)nc2cc(S(N)(=O)=O)ccc21 (centres unmarked),-18.1
19,CCC(C)[C@H]1CNC(=O)C(=O)N1CCCc1cc(OC)c(OC)c(OC)c1 (some centres unmarked),9.16
20,CC(Sc1nnc(-c2cccs2)n1Cc1ccccc1)C(=O)NCc1ccc2c(c1)OCO2 (centres unmarked),-55.9
21,CN(CCc1ccccc1)C1CCCN(S(=O)(=O)c2cccc(F)c2)C1 (centres unmarked),-48.1
